{
  "source": "PubChem BioAssay (NCATS)",
  "note": "Results filed as inconclusive are left out. Where a call stands in place of a potency, no number is given. Calls of active or inactive are those of the source. Calls follow the shape of the full dose curve.",
  "data": [
    {"assay": "Primary qHTS for inhibitors of SARS-S pseudo-typed particle cell entry (AID 1479145); also: nearly all actives have a fitted effect of over 45% in size", "conditions": "SARS-S pseudotyped particle cell entry, luciferase reporter; series mostly up to 57.1 µM", "values": [
      {"smiles": "CCCc1cc(C(N)=S)ccn1", "Potency": "inactive"},
      {"smiles": "Cc1cccc(C)c1NC(=O)C(C)N", "note": "(stereo not drawn)", "Potency": "inactive"},
      {"smiles": "C#C[C@]1(OC(C)=O)CC[C@H]2[C@@H]3CCC4=C/C(=N/O)CC[C@@H]4[C@H]3CC[C@@]21CC", "Potency": "inactive"},
      {"smiles": "C[C@H]1C[C@H]2[C@@H]3CCC4=CC(=O)C=C[C@]4(C)[C@@]3(Cl)[C@@H](O)C[C@]2(C)[C@@]1(O)C(=O)CO", "Potency": "inactive"},
      {"smiles": "CCOc1ccc(NC(C)=O)cc1", "Potency": "inactive"},
      {"smiles": "CC(C)=CCOc1ccc(/C=C/C(=O)c2ccc(OCC=C(C)C)cc2OCC(=O)O)cc1", "Potency": "inactive"},
      {"smiles": "NCCc1ccc(O)c(O)c1", "Potency": "inactive"},
      {"smiles": "O=C(O)CCNC(=O)c1ccccc1", "Potency": "inactive"},
      {"smiles": "OC[C@@H](O)[C@H](O)[C@H](O)[C@@H](O)CO", "Potency": "inactive"},
      {"smiles": "CC(C)c1cc2c(cc1S(=O)(=O)O)[C@@]1(C)CCC[C@@](C)(C(=O)O)[C@@H]1CC2", "Potency": "inactive"},
      {"smiles": "C/C(=C(/OCCOc1ccc(Cl)cc1)c1ccc(Cl)cc1Cl)n1ccnc1", "Potency": "inactive"},
      {"smiles": "COc1cccc(N(C)C(=S)Oc2ccc3c(c2)CCCC3)n1", "Potency": "inactive"},
      {"smiles": "CNC(=O)c1c(I)c(NC(=O)CCCCC(=O)Nc2c(I)c(C(=O)O)c(I)c(C(=O)NC)c2I)c(I)c(C(=O)O)c1I", "Potency": "inactive"},
      {"smiles": "CC(=O)OCC(=O)[C@@]12N=C(C)O[C@@H]1C[C@H]1[C@@H]3CCC4=CC(=O)C=C[C@]4(C)[C@H]3[C@@H](O)C[C@@]12C", "Potency": "inactive"},
      {"smiles": "O=C(OCC(COC(=O)c1cccnc1)(COC(=O)c1cccnc1)COC(=O)c1cccnc1)c1cccnc1", "Potency": "inactive"},
      {"smiles": "CC(=O)OCC(=O)[C@@]1(O)CCC2C3CCC4=CC(=O)CC[C@]4(C)C3[C@@H](O)C[C@@]21C", "note": "(stereo partly drawn)", "Potency": "inactive"},
      {"smiles": "Oc1ccc(C(O)CNCCCCCCNCC(O)c2ccc(O)c(O)c2)cc1O", "note": "(stereo not drawn)", "Potency": "inactive"},
      {"smiles": "CC(O)COc1ccccc1", "note": "(stereo not drawn)", "Potency": "inactive"},
      {"smiles": "Nc1ccc(C(=O)NCC(=O)O)cc1", "Potency": "inactive"},
      {"smiles": "C=CCCCCCCCCC(=O)O", "Potency": "inactive"},
      {"smiles": "O=C1c2cccc(O)c2C(=O)c2c(O)cccc21", "Potency": "inactive"},
      {"smiles": "CN(CCCN1c2ccccc2CCc2ccccc21)CC(=O)c1ccc(Cl)cc1", "Potency": "inactive"},
      {"smiles": "C#C[C@]1(O)CC[C@H]2[C@@H]3CCC4=CC(=O)CC[C@@H]4[C@H]3CC[C@@]21C", "Potency": "inactive"},
      {"smiles": "C[N+](C)(C)CCOC(=O)CCC(=O)OCC[N+](C)(C)C", "Potency": "inactive"},
      {"smiles": "CC(=O)/C=C/C=C1/C2CCC(C2)C1(C)C", "note": "(stereo not drawn)", "Potency": "inactive"},
      {"smiles": "NC(=O)C1(N2CCCCC2)CCN(CCCC(=O)c2ccc(F)cc2)CC1", "Potency": "inactive"},
      {"smiles": "Nc1c(CC(=O)O)cccc1C(=O)c1ccc(Br)cc1", "Potency": "inactive"},
      {"smiles": "C[C@H]1C[C@H]2[C@@H]3CCC4=CC(=O)C=C[C@]4(C)[C@H]3C(=O)C[C@]2(C)[C@@]1(O)C(=O)CO", "Potency": "inactive"},
      {"smiles": "OC[C@H]1O[C@@H](O[C@@H]2[C@@H](CO)O[C@](O)(CO)[C@H]2O)[C@H](O)[C@@H](O)[C@H]1O", "Potency": "inactive"},
      {"smiles": "CC(=O)N[C@H]1[C@H]([C@H](O)[C@H](O)CO)OC(C(=O)O)=C[C@@H]1N=C(N)N", "Potency": "inactive"},
      {"smiles": "CCN(CC)C(=O)c1cccc(C)c1", "Potency": "inactive"},
      {"smiles": "CCC1Nc2cc(Cl)c(S(N)(=O)=O)cc2S(=O)(=O)N1", "note": "(stereo not drawn)", "Potency": "inactive"},
      {"smiles": "CC(=O)N(CC(O)CN(C(C)=O)c1c(I)c(C(=O)NCC(O)CO)c(I)c(C(=O)NCC(O)CO)c1I)c1c(I)c(C(=O)NCC(O)CO)c(I)c(C(=O)NCC(O)CO)c1I", "note": "(stereo not drawn)", "Potency": "inactive"},
      {"smiles": "COCCc1ccc(OCC(O)CNC(C)C)cc1", "note": "(stereo not drawn)", "Potency": "inactive"},
      {"smiles": "COCc1c(C(C)C)nc(C(C)C)c(/C=C/[C@@H](O)C[C@@H](O)CC(=O)O)c1-c1ccc(F)cc1", "Potency": "inactive"},
      {"smiles": "C[C@@H]1C[C@H]2[C@@H]3CCC4=CC(=O)C=C[C@]4(C)[C@@]3(F)[C@@H](O)C[C@]2(C)[C@H]1C(=O)CO", "Potency": "inactive"},
      {"smiles": "c1ccc(CN(CC2=NCCN2)c2ccccc2)cc1", "Potency": "inactive"},
      {"smiles": "NCCc1cnc[nH]1", "Potency": "inactive"}
    ]}
  ]
}
